# Test results from PubChem BioAssay (NCATS).
# Inconclusive results are not listed. A call without a number means that no potency is given here. Active and inactive are the calls of the source. Calls follow the shape of the dose curve; as a rule, active = well fitted curve in the direction sought with a large enough effect; inconclusive = small, poorly fitted or top-dose-only effect, or another doubt; inactive = no such curve, though single readings can be large; an effect the other way counts as inactive or inconclusive.
# Experiments:
# [1] = molecular target: Aldehyde dehydrogenase, mitochondrial (Homo sapiens) (UniProt P05091); experiment: qHTS for Inhibitors of the Aldehyde Dehydrogenase Family (ALDH2) Primary screen (AID 2061308); also: nearly all actives have a fitted effect of over 55% in size
# [2] = molecular target: Retinaldehyde dehydrogenase 3 (Homo sapiens) (UniProt P47895); experiment: qHTS for Inhibitors of the Aldehyde Dehydrogenase Family (ALDH1A3) Primary screen (AID 2061315)
SMILES,Potency [1],Potency [2]
O=[S+]([O-])(c1ccc2c(c1)OCCO2)N1CCN([S+](=O)([O-])c2cc(Cl)ccc2F)CC1,inactive,inactive
O=C(Nc1ccc(-c2nc3ccccc3[nH]2)cc1)Nc1ccc2occc2c1,inactive,inactive
CC(=O)OC1CC2C3(C)CCC(OC(=O)CC(=O)O)C(C)(C)C3CCC2(C)C2(C)CCC(C3(C)CCC(=O)O3)C12 (stereo not given),inactive,inactive
Cn1nnnc1Sc1ncnc2scc(-c3ccc(Br)cc3)c12,inactive,inactive
O=C(OCc1c(-c2ccccc2)no[n+]1[O-])c1ccccc1,inactive,inactive
CCOc1ccc(CCNC(=O)C2(c3ccccc3)CC2)cc1OCC,inactive,inactive
Cc1nc(NCc2ccccc2)c2nc(-c3ccccc3)n(CC(C)(C)CN(C)C)c2n1,inactive,inactive
Cc1nc2cc(C(=O)NCc3ccccn3)nn2c(C)c1Cc1cccc(Cl)c1,inactive,inactive
O=C(O)c1ccc(CSc2nnc(-c3ccc([S+](=O)([O-])N4CCCC4)cc3)n2-c2ccccc2)cc1,inactive,inactive
CCn1cnc2c(NCc3cccnc3)nc(C#N)nc21,inactive,inactive
S=C(NCCCN(Cc1ccc(Cl)c(Cl)c1)c1ccc(Br)cn1)NCCc1cnc[nH]1,inactive,inactive
CC(C)Nc1nc(C#N)nc(Nc2ccccc2)n1,inactive,inactive
Cn1ccc2cc(-c3ccc4ncnc(NCc5ccc6c(c5)OCO6)c4c3)ccc21,inactive,inactive
Cn1c2cc(C=O)sc2c2cnn(Cc3ccccc3F)c(=O)c21,inactive,inactive
Cc1ccc(-n2nc3c(N4CCCC(C(=O)NCc5ccccc5C)C4)nnc(C)c3c2C)cc1 (stereo not given),inactive,inactive
CC(=O)Nc1ccccc1NC(=O)c1cnn2c(C)cc(C)nc12,inactive,inactive
CCN1CCN(C(=S)c2ccc(O)cc2)CC1,inactive,inactive
CCC(C)N(C)C(=O)Cn1nc(-c2ccc(C)cc2)ccc1=O (stereo not given),inactive,inactive
CCOC(=O)c1c(/C=N/Nc2ccccc2)c2sc(C)cc2n1C,inactive,inactive
O=C(Nc1ccc(-c2cn[nH]c2)cc1)Nc1nnc(-c2ccncc2)s1,inactive,inactive

SMILES,Potency [1],Potency [2]
Cc1cc(C)nc(NC(=S)N2CCN(c3ncccc3Cl)CC2)c1,inactive,inactive
CCCn1c(C)nc2c(NCC3CCCN3CC)nc(C)nc21 (stereo not given),inactive,inactive
C=C1C[C@]23C[C@H]1CC[C@H]2C1=C[C@H]2OC(=O)[C@@](C)([C@H]1[C@@H]3C(=O)O)[C@H]2O,inactive,inactive
Cn1cc(P(=O)(c2ccccc2)c2ccccc2)c2ccccc21,inactive,inactive
Cc1cccc(CNc2ccnc(-c3ccccc3C(F)(F)F)n2)c1,inactive,inactive
C=C1C(=O)O[C@@H]2/C=C(\CO)CC/C=C(\CO)[C@H](OC(C)=O)C(OC(=O)C(C)CC)C12 (stereo not given in full),inactive,inactive
O=C1CCc2cc(S(=O)(=O)Nc3ccc(F)c(Cl)c3)c(F)cc2N1,inactive,inactive
FC(F)(F)c1cc(-c2ccc(CNc3nc(C4CCCC4)nc4ccccc34)cc2)ccn1,inactive,inactive
Cc1cc(C)nc(NC(=S)N2CCN(c3ccccn3)CC2)c1,inactive,inactive
O=C(NCCCc1cnc[nH]1)NCCCN(Cc1ccc(Cl)c(Cl)c1)c1ccc(Br)cn1,inactive,inactive
COc1cccc(CCN2C(=O)c3ccccc3NC2c2ccc(OC)c(COc3c(C)cc(NC(C)=O)cc3C)c2)c1 (stereo not given),inactive,inactive
CCC(C)/C=C(C)/C=C/C1=CC2=C(Cl)C(=O)C(C)(OC(C)=O)C(=O)C2(O)C(OC)O1 (stereo not given),inactive,inactive
NC(=O)C1CCN(c2nc(-c3ccccc3F)cs2)CC1,inactive,inactive
COc1ccc(OC)c(C(=O)Nc2nc(-c3ccccc3)cs2)c1,inactive,inactive
Cc1ccc(NS(=O)(=O)c2cccc(C(=O)Nc3nc(-c4ccccc4)cs3)c2)cc1,inactive,inactive
O=S(=O)(c1ccc2c(c1)OCCO2)N1CCN(S(=O)(=O)c2ccccc2F)CC1,inactive,inactive
CCCn1c(C)nc2c(NCCCN(CCO)CCO)nc(C)nc21,inactive,inactive
Cc1cc2c(s1)c1cnn(Cc3ccccc3Br)c(=O)c1n2C,inactive,inactive
O=C(OCC#CCSc1nnc(-c2cccc3ccccc23)o1)c1ccc(SC(F)(F)F)cc1,inactive,inactive
Cc1cc(-c2nnc3n2CCCCC3)c(C)n1-c1cccc(Cl)c1,inactive,inactive
